# Sampled rows, rich in hits. Any-hit rate of the full collection: about 2.4%.
# EP2 antag: human EP2 receptor antagonists, primary screen, TR-FRET cAMP, C6 glioma cells; Prostaglandin E2 receptor EP2 subtype (Homo sapiens), P43116; C6 glioma cells expressing human EP2; cells stimulated with saturating PGE2; inhibition, % at 25 µM; 0.52% of 260,000 active;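 active = percent inhibition above 40 after rounding to a whole number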;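 note: rat C6 glioma host cells with rolipram phosphodiesterase inhibitor present; the protocol text gives 20 µM as final concentration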
# EP2 modulator: EP2 receptor modulators, cAMP readout, primary screen, cell-based, HTRF cAMP, PGE2 stimulation; Prostaglandin E2 receptor EP2 subtype (Homo sapiens), P43116; EP2-expressing cells, cAMP HTRF FRET, PGE2 co-stimulation; induction, % at 25 µM; 0.83% of 260,000 active;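 active = compounds whose cAMP rise, as percent of the full-agonist control response, exceeds 60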;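 note: rat C6 glioma line stably carrying human EP2 under a CMV promoter; the protocol text gives 20 µM as final concentration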
# S1P4 antagonist: S1P4 receptor antagonists, primary screen, cell-based; inhibition, % at 4.98 µM; AID 1510, 2009; S1P4-expressing cells, antagonist mode, reporter read-out; 0.26% of 220,000 active; in the data active = inhibition above about 29%
# S1P3 antagonist: S1P3 receptor antagonists, primary screen, cell-based | CHO S1P3 NFAT-BLA reporter, FRET fluorescence, antagonist mode | inhibition, % at 4.98 µM | 0.27% of 170,000 active;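 active = inhibition above the plate cutoff, the mean inhibition of test wells on that plate plus 3 SD, cut at about 28% in these data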;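 note: cells challenged with S1P at its EC80 of 0.8 µM; blue over green emission ratio from cleaved BLA substrate after 4 h stimulation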
# Target sequence (Q99500 whole entry, looked up): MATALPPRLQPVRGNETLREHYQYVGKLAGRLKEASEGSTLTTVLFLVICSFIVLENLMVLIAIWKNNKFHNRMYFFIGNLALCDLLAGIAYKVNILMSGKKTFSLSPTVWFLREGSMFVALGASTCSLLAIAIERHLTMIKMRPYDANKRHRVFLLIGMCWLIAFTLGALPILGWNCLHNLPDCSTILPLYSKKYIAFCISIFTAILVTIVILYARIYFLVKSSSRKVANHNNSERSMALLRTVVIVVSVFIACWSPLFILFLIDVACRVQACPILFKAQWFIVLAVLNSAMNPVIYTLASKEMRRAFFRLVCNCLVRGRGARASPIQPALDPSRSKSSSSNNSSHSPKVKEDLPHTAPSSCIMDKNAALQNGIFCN
# S1P4 ag: S1P4 receptor agonists, primary screen, cell-based. Sphingosine 1-phosphate receptor 4 (Homo sapiens), O95977. S1P4-expressing cell line, agonist reporter assay. activation, % at 4.98 µM. 0.35% of 220,000 active; in the data active = activation above about 11%
# INS promoter inh: inhibitors of insulin promoter-driven GFP, primary screen, imaging, TRM-6 cells (human fetal islet line), eGFP reporter, cell count; AID 1273, 2008; inhibition, % at 2 µM; reporter expression induced with tamoxifen; 0.9% of 130,000 active;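 active = inhibition above the mean plus 3 SD, with well images judged a real hit on visual review, cut at about 60% in these data, passing the limit was not always enough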
# A number is an active result; n = inactive; x = no result given; ! = repeats disagree.
SMILES,EP2 antag,EP2 modulator,S1P4 antagonist,S1P3 antagonist,S1P4 ag,INS promoter inh
Cc1nc2cc(C(=O)N3CCC(C(=O)c4nc5ccccc5s4)CC3)ccc2n1C,x,n,x,x,x,x
Cc1c(N2CCCC2)cc2c(c1NC(=O)c1ccccc1Cl)C(C)(C)CC2(C)C,46.8!,n,n,n,n,x
COc1ccc(-c2cc(Nc3ccccc3NC(=O)C(F)(F)F)n(CCC#N)n2)cc1,n,n,n,n,n,60.0
Cc1noc(C)c1CSc1nnc2n(-c3ccccc3)c(=O)c3ccccc3n12,x,x,x,n,x,x
O=C1CCCN1CCCNc1ncnc2c1[nH]c1ccc(Cl)cc12,n,n,n,n,n,81.3
Fc1ccc(-n2cc(-c3ccccc3)c3c(N4CCOCC4)ncnc32)cc1,n,61.7,n,n,n,n
COc1ccc(N=c2oc3ccccc3cc2C(=O)NCc2ccco2)cc1,n,78,x,x,x,x
Cc1cc(NS(=O)(=O)c2ccc(NC(=O)c3oc4ccccc4c3C)cc2)no1,n,n,n,x,n,79
CCCOC(=O)c1ccc(Oc2cn[nH]c2-c2ccc(O)cc2O)cc1,n,n,n,n,n,x
Cc1cc2cc3c(cc2n2c(=O)n(CC(=O)N4CCCC4)nc12)OCO3,x,n,x,x,x,x
Cc1ccnc(SCC(=O)c2ccc(Br)cc2)c1C#N,n,n,n,n,n,61
COc1ccccc1-n1c(SCC(=O)N2CCOCC2)nnc1-c1ccccc1O,n,n,x,x,x,x
COc1ccc(NC(=O)c2ccco2)cc1NC(=O)C(C)(C)C,n,n,x,x,x,x
Nc1cc(S(N)(=O)=O)ccc1SSc1ccc(S(N)(=O)=O)cc1N,59.6,n,x,x,x,x
O=C(O)c1ccccc1C(=O)NCC(O)c1ccccc1 (stereo unspecified),n,n,n,n,n,x
COc1ccc(OC)c(CCNC(=O)Cn2sc3nc(C)cc(C)c3c2=O)c1,112,n,n,n,n,x
CCc1cc2cc3c(cc2nc1SCC(=O)NCc1cccs1)OCCO3,n,n,x,x,x,x
CCOC(=O)CSC1=Nc2ccccc2C2=NC(CC(=O)NCc3ccc4c(c3)OCO4)C(=O)N12 (stereo unspecified),n,n,n,n,72,n
CCOc1ccc(C(=O)NCC(C)C)cc1,n,n,n,x,n,n
Brc1ccc(-c2nn3c(-c4ccco4)nnc3s2)o1,42.7,n,n,n,n,x
Cc1ccc2cc(CN(CCN(C)C)C(=S)NCCCN(C)C)c(=O)[nH]c2c1,n,n,x,x,x,x
COc1ccccc1/C=C/C(=O)c1cc(Br)ccc1OC(=O)c1ccco1,x,x,n,x,n,n
CCCC1C(=O)N(c2ccccc2)C1c1ccccc1 (stereo unspecified),n,64.0,n,x,n,x
COc1ccc(CN(Cc2ccccc2)Cc2ccncc2)cc1Cn1cccn1,n,n,x,x,x,x
O=C(Nc1ccccc1-c1nnn(CC(=O)N2CCOCC2)n1)c1ccco1,n,n,x,x,x,x
SMILES,EP2 antag,EP2 modulator,S1P4 antagonist,S1P3 antagonist,S1P4 ag,INS promoter inh
CCN1CCCC1CN(Cc1cnc(N2CCOCC2)nc1)Cc1ccccn1 (stereo unspecified),n,n,x,x,x,x
COc1ncc(CN(CCCN2CCOCC2)Cc2ccc(C)o2)cn1,n,n,x,x,x,x
CN(C)c1nc(NC(C)(C)C)nc(SCC(=O)Nc2ccccc2)n1,n,n,n,n,n,80
COc1ccc(NC(=O)N(C2CCCCC2)C(C)c2ccco2)c(OC)c1 (stereo unspecified),n,61.1,n,n,n,x
COc1cccc(-n2c(SCC(=O)Nc3cccc(Cl)c3C)nc3ccccc3c2=O)c1,n,n,x,x,x,x
O=C(CCSc1nc(-c2ccc3c(c2)OCO3)cc(C(F)(F)F)n1)N1CCCCCC1,n,n,x,x,x,x
CN(c1ccc(C(=O)N2CCOCC2)cc1)S(C)(=O)=O,146.3,n,n,x,n,n
S=C(NCCCN1CCOCC1)NC1CCCC1,92.5,n,n,n,n,x
COCC(=O)Nc1sc2c(c1C(=O)OC)CCCC2,n,n,n,n,n,n
CCCCOC(=O)CNc1n[nH]c(=S)[nH]c1=O,113.7,n,n,x,n,n
O=C(Nc1nnc(-c2ccccc2Cl)o1)c1ccco1,n,n,n,n,n,n
c1csc(CCNc2ncnc3sc4c(c23)CCC4)c1,n,n,x,94,x,x
O=C(Nc1ccccc1Cl)c1ccccc1Cc1ccccc1,n,63.9,n,n,n,x
Cc1cc(NS(=O)(=O)c2ccc(NC(=S)NC(=O)c3ccc(F)cc3)cc2)no1,46!,n,n,n,n,n
Oc1ccc(/C=N/Nc2cccc3cccnc23)c(O)c1,51,n,n,x,n,n
Cc1cc(C)c2c(=O)n(CC(=O)Nc3cccc(Cl)c3C)sc2n1,44,n,n,n,n,x
Nc1ccn([C@H]2O[C@H](COC(=O)C34CC5CC(CC(C5)C3)C4)[C@@H](O)[C@@H]2O)c(=O)n1,51,n,x,x,x,x
N=C(N)SCc1ccc(Cl)cc1Cl (tested in a mixture with another compound),53,n,x,x,x,x
CC(=O)Nc1ccc(C2C(C#N)=C(N)Oc3n[nH]c(C(C)(C)C)c32)cc1 (stereo unspecified),n,n,x,x,x,x
CCCCN1CCc2c1nc1ccc(Br)cc1c2N,n,n,n,x,n,86.7
Cc1nnc(SCC(=O)n2c3c(c4ccccc42)CCCC3)s1,n,64.3,n,n,n,n
O=C(CSc1nnnn1-c1ccc2c(c1)OCCO2)N1CCCC1,n,n,x,x,x,x
Cc1nc2cc(NC(=O)N(C)c3ccc4ccccc4c3)ccc2o1,n,n,n,n,n,70.7
CCC(c1nnnn1C1CCCC1)N1CCN(C)CC1 (stereo unspecified),n,n,x,x,x,x
CCn1c2cc(C)sc2c2cnn(CC(=O)N3CCC(C)CC3)c(=O)c21,x,n,x,x,x,x
SMILES,EP2 antag,EP2 modulator,S1P4 antagonist,S1P3 antagonist,S1P4 ag,INS promoter inh
c1cc(-c2sc(-c3ccncc3)c(-c3ccncc3)c2-c2ccncc2)ccn1,40.8!,n,n,n,n,x
O=C(O)Cc1c(O)ccc2ccccc12,n,n,n,x,n,n
O=c1c2ccccc2c(-c2ccccc2)nn1-c1ccccc1,n,n,n,n,n,x
COc1ccc2oc(=N)c(C(=O)Nc3cc(Cl)ccc3Cl)cc2c1,n,n,x,x,x,x
Cc1cccc2sc(NNC(=O)C3COc4ccccc4O3)nc12 (stereo unspecified),n,n,n,n,n,n
C(=N\Nc1nc2ccccc2[nH]1)/c1ccc2c(c1)OCO2,n,n,n,n,n,n
CCOC(=O)c1sc2nc(C)[nH]c(=S)c2c1C,n,n,n,n,n,79
O=C(N/N=C/c1ccc(-c2ccccc2Cl)o1)c1ccccc1,n,n,n,n,n,n
CCn1nc(C)c(/C=N/NC(=S)Nc2ccc(Cl)cc2Cl)c1C,n,n,n,n,n,n
CC1=CC(C)(C)N(C(=O)Nc2ccccc2)c2ccccc21,n,n,n,n,n,n
CCCCCCCCCCn1ccc(=N)cc1,n,n,n,n,n,x
